Common to all, as to assay: NCI-60 one-dose screen, 48 h (100 = growth as untreated, 0 = no growth, -100 = all killed)
Common to all, as to conditions: 10 µM unless noted

Assay [1] deals with SK-MEL-2 melanoma.
In assay [2] the test system is EKVX NSCLC.
In assay [3] the test system is SN12C renal.
Assay [4] deals with UO-31 renal.
Assay [5] has as its system TK-10 renal.
The subject of assay [6] is ACHN renal.
For assay [7], the system named is CAKI-1 renal.
Assay [8] relates to CCRF-CEM leukemia.
Assay [9] concerns MOLT-4 leukemia.
Assay [10] has as its system A498 renal.

Structures are written as SMILES. Compounds without any hit were thinned out: in the full panel of roughly 83,000, 20% have a hit.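 Growth was measured after 48 h exposure to one concentration of compound in 96-well plates. Values under 10 count as active.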 The source made the active and inactive calls.

As to `COc1cc2ncnc(Nc3ccc(F)c(Cl)c3)c2cc1OCC(=O)N1CCN(c2ccc(F)cc2)CC1`, the growth was 97.5% (inactive) in assay [1]; 78.3% (inactive) in assay [2]; 88.2% (inactive) in [3]; 44.5% (inactive) in assay [4]; 38.2% (inactive) in [5]; 45.9% (inactive) in assay [6]. Also, the growth was 44.8% (inactive) in [7], 113% (inactive) in assay [8] and 85.8% (inactive) in assay [9].
Take `Cc1cc(C(=O)Nc2cc(Nc3ncccc3-c3ncnc4nc[nH]c34)ccc2F)cc(C(F)(F)F)c1`: the growth in assay [1] was 6.72% (active); in [2], 67.1% (inactive); in assay [3], 55.7% (inactive); in assay [4] it was 94.1% (inactive); in assay [5], 68% (inactive); in assay [6], 45.1% (inactive). Moreover, the growth in assay [7] is 15.4% (inactive); in [10], -26.9% (active); in [8], 62.3% (inactive); in [9], 47.2% (inactive).
As for `COc1ccc(C2=Nc3c/c(=C\c4c(O)[nH]c5cc(Cl)ccc45)ccc3=N2)cc1`, the growth is 54.4% (inactive) in assay [1]; 80.7% (inactive) in assay [2]; 96.5% (inactive) in [3]; 58.6% (inactive) in assay [4]; 114% (inactive) in assay [5]; 76.9% (inactive) in [6]. Further, the results for the growth in assay [7], in [8] and in assay [9] were 75.9% (inactive), 54.8% (inactive) and 83.9% (inactive), respectively.
As to `COc1cc2c(/C=C3\C(=O)Nc4ccccc43)c(C(=O)O)[nH]c2cc1C`, the growth is 101% (inactive) in [1]; 89.2% (inactive) in assay [2]; 99.7% (inactive) in [3]; 55% (inactive) in assay [4]; 134% (inactive) in assay [5]; 90.5% (inactive) in assay [6]. For the same compound, the growth in assay [7] was 94.8% (inactive); in [8], 88.7% (inactive); in assay [9], 84% (inactive).
For `O=C(Nc1ccccc1)c1sc(-c2ccccc2)cc1O`, the growth in assay [1] is 105% (inactive); in [2], 86.7% (inactive); in [3], 105% (inactive); in assay [4], 86.5% (inactive); in [5], 118% (inactive); in assay [6], 93.1% (inactive). Moreover, the growth in [7] is 90.6% (inactive); in assay [8] it was 96.7% (inactive).
Take `CC1O[C@@H]2C[C@@](O)([C@H]1O)n1c3ccccc3c3c4c(c5c6ccccc6n2c5c31)C(=O)NC4=O` (stereo partly drawn): the growth in assay [1] was 75.4% (inactive); in assay [2] it was 68.7% (inactive); in assay [3] it was 55.1% (inactive); in [4], 24.8% (inactive); in [5], 79.6% (inactive); in assay [6], 19.3% (inactive). In addition, the results for the growth in assay [7], in [8] and in assay [9] were 28% (inactive), 27.9% (inactive) and 10.5% (inactive), respectively.
As for `O=C(Nc1ncc(Cc2ccccc2Cl)s1)c1cccs1`, the growth is 69.4% (inactive) in [1]; 77.7% (inactive) in [2]; 82.5% (inactive) in assay [3]; 70.8% (inactive) in assay [4]; 88% (inactive) in assay [5]; 73.2% (inactive) in assay [6]. The growth was 41.8% (inactive) in assay [7] and 66.2% (inactive) in [8].
Consider `O=C(CSc1nc2ccc([N+](=O)[O-])cc2[nH]1)Nc1ccc(Br)cc1`, for which the growth was 42.2% (inactive) in assay [1]; 50% (inactive) in assay [2]; 46.1% (inactive) in assay [3]; 41% (inactive) in [4]; 94.5% (inactive) in assay [5]; 52.6% (inactive) in assay [6]. Further, the growth in [7] was 39.6% (inactive); in assay [8], 39.1% (inactive); in assay [9] it was 26.6% (inactive).
For the compound `C=CCOC(=O)C1=C(C)NC(=O)NC1c1c(Cl)n(C)c2ccccc12` (stereo not drawn), the growth in assay [1] was 112% (inactive); in assay [2], 98.2% (inactive); in assay [3] it was 96.9% (inactive); in assay [4] it was 80.9% (inactive); in [5] it was 102% (inactive); in [6], 99.7% (inactive). Moreover, the growth was 101% (inactive) in [10], -49.5% (active) in assay [8] and 98.5% (inactive) in assay [9].
For `COc1cc(Nc2c3ccc(Cl)cc3nc3ccc(OC)cc23)c2ncccc2c1`, the growth in assay [1] was 78.6% (inactive); in assay [2] it was 39.2% (inactive); in assay [3], 52.5% (inactive); in [4] it was 26.9% (inactive); in assay [5] it was 44.7% (inactive); in assay [6], 31.2% (inactive). Also, the growth in assay [10] was 62.4% (inactive); in assay [8], 26.9% (inactive); in assay [9], 39.3% (inactive).
With `COc1ccc(C2=NN(C(C)=O)C(c3ccc(Oc4ccnc5cc(Cl)ccc45)c(OC)c3)C2)cc1` (stereo not drawn), the growth in [1] was 42.4% (inactive); in assay [2] it was 62% (inactive); in [3], 68.7% (inactive); in [4], 70% (inactive); in assay [5] it was 36.6% (inactive); in assay [6], 22.9% (inactive). The growth in [10] was 66.3% (inactive); in [8] it was 85.7% (inactive); in [9] it was 78.9% (inactive).

The values above are taken from PubChem BioAssay (NCI).
